CRFR2-BP antag = antagonists of CRF-BP/CRF-R2 complex, primary screen, cell-based, HEK293, calcium dye fluorescence, uHTS; CRF-induced calcium fluorescence; inhibition, % at 11.8 µM; actives 0.59% (n = 350,000); AID 588475, 2011;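 active = inhibition of the ligand-induced calcium signal above about 50% at the single tested concentration, limit read from the data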
CRFR2-BP ag = agonists of CRF-BP/CRF-R2 complex, primary screen, cell-based, HEK293, calcium dye fluorescence, uHTS; calcium dye fluorescence (FLIPR); percent of saturating CRF peptide response; activation, % at 13.2 µM; actives 0.46% (n = 350,000); AID 588473, 2011;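 active = activation of at least 50%, plus an integration ratio under a set limit after plate pattern correction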;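 also: plate controls were neutral control wells without compound for no effect and CRF at EC100 for full effect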
IDE inh = human IDE inhibitors in live cells, primary screen, fluorescence polarization, HEK cells, FAbetaB substrate; Insulin-degrading enzyme (Homo sapiens), P14735; FAbetaB cleavage; inhibition, % at 5.59 µM; actives 0.41% (n = 320,000); AID 434962, 2010;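 active = percent inhibition above the average of all tested compounds plus 3 SD, set per screening campaign, cut at about 16% in these data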;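 also: IDE supplied by intact live HEK cells; FP after avidin binding of uncleaved biotin substrate so inhibition keeps polarization high; 0% = DMSO wells and 100% = 60 µM reference IDE inhibitor Ii1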
Target sequence (P14735 whole entry, looked up): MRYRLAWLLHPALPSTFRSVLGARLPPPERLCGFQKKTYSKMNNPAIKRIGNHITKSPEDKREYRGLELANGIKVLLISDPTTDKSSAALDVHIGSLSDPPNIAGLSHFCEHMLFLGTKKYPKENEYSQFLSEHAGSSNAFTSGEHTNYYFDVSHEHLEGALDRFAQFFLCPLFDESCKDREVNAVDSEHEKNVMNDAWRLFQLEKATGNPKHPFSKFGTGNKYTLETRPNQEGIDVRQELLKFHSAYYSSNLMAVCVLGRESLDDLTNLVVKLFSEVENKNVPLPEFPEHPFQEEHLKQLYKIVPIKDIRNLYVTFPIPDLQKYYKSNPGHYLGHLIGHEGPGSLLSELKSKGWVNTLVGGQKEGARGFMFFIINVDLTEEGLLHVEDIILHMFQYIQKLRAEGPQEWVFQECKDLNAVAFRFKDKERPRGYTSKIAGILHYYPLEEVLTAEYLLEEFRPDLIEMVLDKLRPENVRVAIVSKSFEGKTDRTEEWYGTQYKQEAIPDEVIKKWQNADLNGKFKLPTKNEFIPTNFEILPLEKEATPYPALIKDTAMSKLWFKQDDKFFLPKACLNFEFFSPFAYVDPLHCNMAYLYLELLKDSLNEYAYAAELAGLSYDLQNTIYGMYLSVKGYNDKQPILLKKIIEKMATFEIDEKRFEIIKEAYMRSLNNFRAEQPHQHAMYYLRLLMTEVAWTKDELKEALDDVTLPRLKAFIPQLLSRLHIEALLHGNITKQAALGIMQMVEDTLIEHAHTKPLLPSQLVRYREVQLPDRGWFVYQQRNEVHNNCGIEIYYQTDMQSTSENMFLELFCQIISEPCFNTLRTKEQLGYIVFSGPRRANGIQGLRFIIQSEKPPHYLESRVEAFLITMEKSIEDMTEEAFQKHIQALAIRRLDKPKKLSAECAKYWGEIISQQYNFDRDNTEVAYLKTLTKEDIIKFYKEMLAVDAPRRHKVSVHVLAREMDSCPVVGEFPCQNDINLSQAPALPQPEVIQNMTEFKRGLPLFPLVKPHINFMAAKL
cardiac RTF act = cardiac RTF calcium sensitivity activators, primary screen, biochemical, IANBD-TnC fluorescence, EC20 calcium; IANBD-labeled TnC RTF fluorescence at EC20 calcium; 0% EC20 calcium, 100% full calcium; activation, % at 7.2 µM; actives 0.24% (n = 340,000); AID 493008, 2010;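 active = activation above the mean over all tested compounds plus 3 SD, cut at about 30% in these data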;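 also: rise in fluorescence read as greater calcium sensitivity of cardiac thin filaments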
RTF Ca sens inh = cardiac RTF calcium sensitivity inhibitors, primary screen, biochemical, IANBD-TnC fluorescence, EC70 calcium | Troponin I, cardiac muscle (Homo sapiens) + Troponin T, cardiac muscle (Homo sapiens) + … | IANBD-labeled cardiac RTF, Ca2+ fluorescence | inhibition, % at 7.15 µM | actives 0.12% (n = 340,000) | AID 493244, 2011;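 active = inhibition above the mean inhibition of all tested compounds plus 3 SD, cut at about 17% in these data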;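 also: assay run at fixed EC70 calcium of 1.6 mM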
IDE cell activ = human IDE activators in live cells, primary screen, fluorescence polarization, HEK cells, FAbeta-B substrate. activation, % at 5.96 µM. Insulin-degrading enzyme (Homo sapiens), P14735. FAbeta-B cleavage; 0% vehicle, 100% cell-free pure enzyme wells. AID 493087, 2011. actives 0.073% (n = 340,000);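 active = activation above the mean of all tested compounds plus 3 SD, set per screening campaign, cut at about 17% in these data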
An asterisk follows results filed as active; nt = no result shown. Shown are actives, neighbours in structure and some others; about 1.5% of the full set was active somewhere.

SMILES | CRFR2-BP antag | CRFR2-BP ag | IDE inh | cardiac RTF act | RTF Ca sens inh | IDE cell activ
O=C(Nc1cc(S(=O)(=O)N2CCCCC2)ccc1N1CCCCC1)C1CC1 | 103* | 1 | 9 | -1 | 0 | 5
C=CCNC(=S)NNC(=O)c1ccc(OCC)cc1 | 109* | 7 | -4 | 0 | 6 | 0
Cc1ccc(N=Nc2c(O)[nH]c3ccc(F)cc23)cc1 | -21 | 17 | 14 | 75* | -88 | -10
COc1ccccc1C(=O)Nc1nnc(S(=O)(=O)N2CCC(C)CC2)s1 | -14 | 0 | 3 | -1 | -2 | 3
C/C=C(\C)C(=O)OC1CC(C)(C)C[C@H]2C3=CC[C@@H]4[C@@]5(C)CCC(O[C@@H]6O[C@@H](C(=O)O)[C@@H](O)C(O[C@@H]7OC[C@H](O)[C@@H](O)[C@@H]7O[C@@H]7OC(CO)C(O)[C@@H](O)[C@@H]7O)C6O[C@@H]6OC(CO)C(O)C(O)C6O)[C@@](C)(CO)[C@@H]5CC[C@]4(C)[C@]3(C)CC(O)[C@@]12CO (stereo partly specified) | -23 | 78* | 2 | -2 | 0 | 3
CCCCCN(C(=O)CCC(=O)OCC(=O)c1c(C)cc(C)cc1C)c1c(N)n(CCCC)c(=O)[nH]c1=O | 52* | -1 | -8 | -12 | -2 | 6
CC1=C(C(=O)OC(C)(C)C)C(c2cccc3ccccc23)NC(=O)N1 (stereo unspecified) | 65* | 0 | 2 | 0 | -5 | 0
COC(=O)c1c(NC(=O)CN2CCC3(O)CCCCC3C2c2ccccc2OC)sc(C)c1C (stereo unspecified) | -80 | 53* | 0 | 4 | -6 | 7
CCOC(=O)C1CCCN(C(=O)c2cccc(S(=O)(=O)N(Cc3ccccc3)c3ccccc3OC)c2)C1 (stereo unspecified) | 51* | -2 | 6 | -8 | -2 | 4
CCOC(=O)/C(=N\Nc1ccccc1[N+](=O)[O-])c1csc(N)n1 | 10 | 0 | 0 | -2 | -3 | 5
c1nnc(NC2=NCCC2)s1 | -4 | -3 | -4 | 4 | 6 | 7
COc1cc2nc(SCc3ccc(Cl)cc3Cl)n(Cc3cccs3)c(=N)c2cc1OC | -6 | -1 | 2 | 2 | 1 | 1
COc1cc(/C=C/C(=O)O)cc(Br)c1O | -5 | 1 | 1 | 8 | 4 | 7
CN(C)S(=O)(=O)c1ccc(Cl)c(NC(=O)CNC2(C)CCS(=O)(=O)C2)c1 (stereo unspecified) | 113* | -1 | 0 | 1 | 1 | 7
CCc1ccc(NC(=O)C(CC)c2ccccc2)cc1 (stereo unspecified) | -65 | 60* | 0 | 2 | -8 | -4
COC(=O)c1cc(C(=O)OCC(=O)N(C)c2ccccc2)cc([N+](=O)[O-])c1 | 4 | 0 | 0 | -7 | -2 | 3
COc1cccc(/C(O)=C/c2nc3ccc(C(=O)NCCc4ccc(Cl)cc4)cc3[nH]c2=O)c1 | -244 | 140* | nt | 99* | -3 | -4
Cc1cc(=O)[nH]c(SCC(=O)Nc2ccc(Br)cc2)c1C#N | 63* | 67* | 3 | -1 | -13 | 2
Nc1c(C(=O)C2CC2)sc2nc(-c3ccccc3)cc(C(F)(F)F)c12 | -350 | 238* | 2 | 19 | -25 | 2
O=C(NNC(=S)NC(=O)c1ccc(Br)cc1)c1cccc([N+](=O)[O-])c1 | 30 | 35 | -1 | -2 | -9 | 1
O=C(COc1ccccc1)NNC(=S)NC(=O)c1ccc(Cl)cc1Cl | -17 | 69* | 8 | nt | nt | nt
Nc1nc(F)nc2c1ncn2[C@@H]1O[C@H](CO)[C@@H](O)[C@@H]1O | 50* | -1 | -1 | -2 | 14 | 8
Cc1cccc(C(=O)NC(=S)NNC(=O)COc2ccc(Cl)cc2)c1 | -101 | 59* | nt | -2 | -9 | 1
O=c1c2[nH]c3ccccc3c2ncn1Cc1ccco1 | 5 | -2 | 3 | 8 | 5 | 1
CCN(CC(=O)Nc1ccccc1C(F)(F)F)C(=O)c1cc(-c2ccccc2)nn1-c1ccccc1 | 18 | 1 | -6 | -5 | 1 | 3
SMILES | CRFR2-BP antag | CRFR2-BP ag | IDE inh | cardiac RTF act | RTF Ca sens inh | IDE cell activ
CCCP(=O)(CC(=O)N(CC)CC)c1ccccc1 (stereo unspecified) | 58* | 3 | 1 | 0 | -11 | 3
C/C(=N\OCC(=O)Nc1ccc(F)c(F)c1F)c1cc2ccccc2o1 | 54* | 4 | 1 | -4 | -21 | -2
Cc1ccccc1NS(=O)(=O)c1ccc(C(=O)N(C)CC(=O)Nc2ccccc2Br)cc1 | 88* | -1 | -1 | 9 | 1 | 2
CC(C)(C)c1cc(CCC(=O)NNC(=S)NC(=O)c2ccccc2)cc(C(C)(C)C)c1O | -119 | 158* | -1 | 6 | -3 | 3
CC(NS(=O)(=O)c1ccc2[nH]c(=O)[nH]c2c1)c1ccc(F)cc1 (stereo unspecified) | 20 | 0 | nt | nt | nt | nt
Cc1cc(Br)ccc1SCC(=O)OCC(=O)Nc1ccccc1C#N | 26 | -6 | 3 | 20 | 8 | 0
O=C1C[C@@H](c2ccc(O)cc2)Oc2cc(O)cc(O)c21 | 1 | 1 | 4 | 1 | -6 | -4
Cc1ccsc1C(=O)C1CCCN(Cc2cc(F)ccc2-n2cccn2)C1 (stereo unspecified) | 18 | -5 | 1 | -4 | -6 | 1
OCC1(Cc2ccc(Cl)cc2)CCN(Cc2ccc(Oc3ncccn3)cc2)CC1 | -49 | 8 | 8 | nt | nt | nt
Cc1ccc(S(=O)(=O)NCCNC(=O)CN2CCOCC2)cc1 | -3 | 2 | 2 | -4 | 1 | 4
Cc1ccc(OCc2cc(C(=O)NCCn3cccn3)no2)cc1C | 1 | -3 | 3 | -4 | -12 | -2
CCOC(=O)N1CCN(C(=O)Cn2ncn3nc(-c4cccs4)cc3c2=O)CC1 | 23 | 28 | 5 | 5 | -13 | -2
C/C(=N\Nc1cc(C)nc(-c2ccccc2O)n1)c1ccccc1 | -66 | 1 | 0 | -2 | -3 | -5
c1ccc(C2CN3CCSC3=N2)cc1 (stereo unspecified) | 89* | -2 | 1 | 11 | 6 | -5
N#CC1(C#N)C(c2ccccc2)OC23CCCCCC2C1(C#N)C(=N)O3 (stereo unspecified) | -27 | 0 | 1 | -1 | -20 | 6
COc1ccc(-n2c(C)cc(/C=C3/SC(=S)N(C)C3=O)c2C)cc1 | -47 | 58* | 6 | 3 | -2 | -3
O=[N+]([O-])c1ccccc1N/N=C/c1c[nH]c2ccccc12 | 12 | 0 | -6 | -13 | 11 | 6
Clc1ccc(NN(Cc2ccncc2)c2ccc(Cl)cc2)cc1 | 17 | 51* | nt | nt | nt | nt
NC(=O)c1ccc2nc(-c3ccccc3)c(-c3ccccc3)nc2c1 | 52* | -1 | 5 | 0 | 4 | 3
Cc1ccc(NC(=O)C2C3C=CC4(O3)C2C(=O)N(CCCN2CCCC(C)C2)C4C(=O)NC2CCCCC2)cc1 (stereo unspecified) | 3 | 0 | 4 | -5 | 10 | 4

Source: PubChem
